The list is not random: actives were taken first. Their share in the collection is about 1.3%.
MEX-5 binding: C. elegans MEX-5 TCR-2 RNA binding activity | Q9XUB2 | MEX-5/FITC-TCR2 RNA binding, fluorescence polarization; hits give low values | activity score (negative = inhibition of binding), % at 10 µM | 300,000 tested, 0.38% active | AID 1832;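 active means inhibition past about -25% in most replicates, and total fluorescence under double the plate's negative control median, limit read from the data; inconclusive means replicates evenly split on the limit, or fluorescence at least double controls; inactive means too little inhibition in most replicates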
Target sequence (Q9XUB2 whole entry, looked up): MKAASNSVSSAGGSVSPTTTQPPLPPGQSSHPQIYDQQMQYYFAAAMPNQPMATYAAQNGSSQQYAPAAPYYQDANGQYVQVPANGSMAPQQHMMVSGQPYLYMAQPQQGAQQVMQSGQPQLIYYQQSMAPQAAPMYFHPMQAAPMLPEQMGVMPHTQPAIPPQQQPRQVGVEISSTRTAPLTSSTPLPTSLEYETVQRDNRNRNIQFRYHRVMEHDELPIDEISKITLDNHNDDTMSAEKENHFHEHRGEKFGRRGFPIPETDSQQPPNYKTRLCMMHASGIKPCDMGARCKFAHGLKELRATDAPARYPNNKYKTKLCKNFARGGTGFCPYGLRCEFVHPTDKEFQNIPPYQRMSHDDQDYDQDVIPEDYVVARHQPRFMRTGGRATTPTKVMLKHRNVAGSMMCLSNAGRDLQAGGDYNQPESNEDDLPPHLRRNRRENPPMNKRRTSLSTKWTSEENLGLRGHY
EBV gp42 block: EBV gp42 inhibition | inhibition, % (tested at 21.74 µM) | Q1HVG2 | 220,000 tested, 0.42% active | Fluorescence polarization binding assay, mP read-out; in the data active means inhibition above about 50%
Target sequence (Q1HVG2 whole entry, looked up): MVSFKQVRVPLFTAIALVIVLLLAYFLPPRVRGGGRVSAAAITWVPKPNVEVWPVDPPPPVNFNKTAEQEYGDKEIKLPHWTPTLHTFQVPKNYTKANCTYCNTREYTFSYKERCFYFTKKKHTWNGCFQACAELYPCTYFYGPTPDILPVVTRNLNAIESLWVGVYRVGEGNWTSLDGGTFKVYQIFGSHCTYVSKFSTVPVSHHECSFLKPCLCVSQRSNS
GLD-1 RNA inh: GLD-1-TGE RNA interaction inhibition (C. elegans); purified GLD-1 + fluorescein TGE RNA, fluorescence polarization; inhibition, % at 5.96 µM; 320,000 tested, 0.44% active;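 active means percent inhibition above a per-plate cutoff, the plate mean of test compounds plus 3 SD, cut at about 30% in these data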
BCLXL inh: inhibitors of human Bcl-xL | Q07817 | inhibition, % at 10.9 µM | GST-Bcl-xL / FITC-Bim BH3 peptide fluorescence polarization | 320,000 tested, 0.7% active;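 active means inhibition above the mean of all tested compounds plus 3 SD, cutoff set per campaign, cut at about 30% in these data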;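 further: inhibitors lower millipolarization by displacing the labeled peptide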
MCL1 BIM primary: inhibitors of human MCL1 binding to BIM-BH3 peptide | Q07820 | GST-MCL1 / FITC-Bim-BH3 fluorescence polarization | inhibition, % at 10.9 µM | 320,000 tested, 0.68% active | AID 2057;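 active means inhibition above the mean inhibition of all tested compounds plus 3 SD, set per campaign, cut at about 40% in these data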;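 further: higher means more loss of mP so more displacement of Bim peptide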
BCLXL inh confirm: Bcl-xL (human) inhibition, MCL1 counter-screen confirmation; shares compounds with MCL1 BIM primary; GST-Bcl-xL / FITC-Bim BH3 peptide FP binding; inhibition, % at 10.9 µM; 1,700 tested, 54% active; AID 2166;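 active means inhibition above a cutoff equal to the mean inhibition of all tested compounds plus 3 SD, cut at about 30% in these data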
MCL1 inh confirm: MCL1-BIM-BH3 interaction inhibition, confirmation; shares compounds with MCL1 BIM primary; GST-MCL1 / FITC-Bim-BH3 fluorescence polarization; inhibition, % at 10.9 µM; 1,700 tested, 61% active; AID 2168;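 active means inhibition above the average of all tested compounds plus 3 SD, cut at about 40% in these data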
Large screens that a line does not name were inactive (follow-up assays come after a bar, where shown).

COc1cc(NS(=O)(=O)c2ccc(C)cc2)c2ncccc2c1	none
COc1ccc(C(=O)c2ccsc2N)cc1	GLD-1 RNA inh 66, BCLXL inh 105, MCL1 BIM primary 108 (no result: EBV gp42 block) | BCLXL inh confirm inactive | MCL1 inh confirm inactive
COc1ccccc1/C=C(/NC(=O)c1ccccc1)C(=O)NCCN1CCOCC1	none (no result: EBV gp42 block)
COc1ccc(Cl)cc1N(CC(=O)N1CCCC1)S(C)(=O)=O	none (no result: EBV gp42 block)
O=c1cc(NCc2ccccc2)[nH]c(=O)[nH]1	none (no result: EBV gp42 block)
N#CC(C(=O)NCCc1ccccc1)c1nc2ccccc2nc1N1CCCCC1 (stereo unspecified)	MEX-5 binding inconclusive
CC(C)NC(=O)CN1C(=O)c2ccccc2S1(=O)=O	MCL1 BIM primary active | BCLXL inh confirm inactive | MCL1 inh confirm inactive
O=C(O)c1cccc2c1C(=O)c1ccc(N3CCCC3)cc1S2(=O)=O	GLD-1 RNA inh 80.2, BCLXL inh 112.4, MCL1 BIM primary 131.4 (no result: MEX-5 binding, EBV gp42 block) | BCLXL inh confirm 103.7 | MCL1 inh confirm 121.8
O=[N+]([O-])c1cccc(S(=O)(=O)c2cccc([N+](=O)[O-])c2)c1	none
COc1ccc(-n2c(=S)[nH]c3cc(C(=O)NCc4cccnc4)ccc3c2=O)cc1	none (no result: EBV gp42 block)
O=C(O)c1ccccc1/C=N/NC(=O)c1cc(-c2ccco2)nc2ccccc12	EBV gp42 block 59, MCL1 BIM primary 64 | BCLXL inh confirm 42 | MCL1 inh confirm 91
O=C1C=C(Nc2ccccc2C(=O)O)c2ccccc2C1=O	none
COc1cc(-c2nc(-c3ccccn3)no2)cc(OC)c1OC	MCL1 BIM primary 41.4 | BCLXL inh confirm inactive | MCL1 inh confirm inactive
CC1CCN(c2ccc3c(c2)S(=O)(=O)c2cccc(C(=O)NCc4cccc(F)c4)c2C3=O)CC1	GLD-1 RNA inh 162.0, MCL1 BIM primary 68.4 (no result: MEX-5 binding, EBV gp42 block) | BCLXL inh confirm inactive | MCL1 inh confirm inactive
Cc1ccccc1-n1c(=O)cc(NCc2ccc3c(c2)OCO3)[nH]c1=O	none
CCCCCC#CCC#CCC#CCC#CCCCC(=O)O	MCL1 BIM primary 96 | BCLXL inh confirm inactive | MCL1 inh confirm 86
COc1cccc(NC(=O)c2cnc(SCC(=O)NCc3ccc4c(c3)OCO4)n(C)c2=O)c1	none (no result: EBV gp42 block)
CCN1CCc2c(sc(N)c2C#N)C1	BCLXL inh 58, MCL1 BIM primary 59 | BCLXL inh confirm 47 | MCL1 inh confirm 40
CNCCCOc1cc(C)cc(C)c1C	none
COC(=O)C1=C(C)N(C)C(=O)NC1c1cc2c(cc1[N+](=O)[O-])OCO2 (stereo unspecified)	BCLXL inh 59.5, MCL1 BIM primary 54.0 | BCLXL inh confirm 43.6 | MCL1 inh confirm 40.0
O=C1C=C(N(CCO)Cc2ccccc2)c2ccccc2C1=O	none (no result: GLD-1 RNA inh, BCLXL inh, MCL1 BIM primary)
COc1cccc2c1C(=O)c1c(O)c3c(c(O)c1C2=O)C[C@@](O)(C(=O)CO)C[C@@H]3O[C@H]1C[C@H](N)[C@H](O)[C@H](C)O1	MEX-5 binding inconclusive, EBV gp42 block active, GLD-1 RNA inh active, BCLXL inh active, MCL1 BIM primary active | BCLXL inh confirm active | MCL1 inh confirm active
CCNc1nc(-c2cc(C)n(Cc3ccco3)c2C)cs1	BCLXL inh 41, MCL1 BIM primary 46 | BCLXL inh confirm inactive | MCL1 inh confirm inactive
CN1C(=O)NC(c2ccccc2[N+](=O)[O-])C2=C1CCCC2=O (stereo unspecified)	MEX-5 binding -80, GLD-1 RNA inh active, BCLXL inh active, MCL1 BIM primary active (no result: EBV gp42 block) | BCLXL inh confirm 154 | MCL1 inh confirm 177
CSc1nnc(N2C(=O)C(O)=C(C(=O)c3ccco3)C2c2ccc(F)cc2)s1 (stereo unspecified)	GLD-1 RNA inh 83, BCLXL inh 80, MCL1 BIM primary 71 (no result: EBV gp42 block) | BCLXL inh confirm 43 | MCL1 inh confirm 55
O=c1cc2oc3cc(O)c(O)cc3c(-c3ccccc3[N+](=O)[O-])c-2cc1O	BCLXL inh 31.0, MCL1 BIM primary 86.5 (no result: EBV gp42 block) | BCLXL inh confirm 61.6 | MCL1 inh confirm 103.5
COc1ccc(OCCN2C(=O)NC3(CCc4ccccc4C3)C2=O)cc1 (stereo unspecified)	none
Cc1c(NS(=O)(=O)c2cc(C(=O)NCCN(C)C)ccc2Cl)c(=O)n(-c2ccccc2)n1C	MCL1 BIM primary 75 (no result: EBV gp42 block) | BCLXL inh confirm inactive | MCL1 inh confirm inactive
Cc1cc2n(c1)CCn1c(C)ccc1-2	BCLXL inh 78, MCL1 BIM primary 99 | BCLXL inh confirm 92 | MCL1 inh confirm 135
Cc1cc2ccccc2n1CCNC(=O)Cc1ccccc1	none
COc1ccc(NC(=O)c2ccc(-c3nn(C)c(=O)c4ccccc34)cc2)cc1	MCL1 BIM primary 45 | BCLXL inh confirm inactive | MCL1 inh confirm inactive
COc1ccc(C(=O)OCC(N)=O)cc1[N+](=O)[O-]	none
COc1cc2cc(C)c(SCC(=O)N3CCOCC3)nc2cc1OC	GLD-1 RNA inh 33, BCLXL inh 53, MCL1 BIM primary 56 | BCLXL inh confirm inactive | MCL1 inh confirm inactive
O=C1/C(=C/c2ccco2)SC(=S)N1C1CCS(=O)(=O)C1 (stereo unspecified)	MCL1 BIM primary 67 | BCLXL inh confirm inactive | MCL1 inh confirm inactive
Clc1cccc2sc(N3CCCCC3)nc12	BCLXL inh 69, MCL1 BIM primary 58 | BCLXL inh confirm inactive | MCL1 inh confirm inactive
Cc1cc(C(=O)O)ccc1-n1c(C)ccc1C	MEX-5 binding -88.0, BCLXL inh 46.5, MCL1 BIM primary 97.9 | BCLXL inh confirm 89.4 | MCL1 inh confirm 140.7
COCC1CCN(Cc2c(C(=O)N3CCN(C4CCCCC4)CC3)nc3ccccn23)C1 (stereo unspecified)	BCLXL inh 52, MCL1 BIM primary 57 (no result: EBV gp42 block) | BCLXL inh confirm inactive | MCL1 inh confirm inactive
CCCN1CCc2c(sc(NC(=S)NC(=O)c3ccccc3)c2C#N)C1	none
Cc1ccc(SCc2cc(=O)n3ccsc3n2)c(C)c1	none
Cc1ccc(-c2cc(C(=O)Nc3ccccn3)c3ccccc3n2)o1	MCL1 BIM primary 47.0 | BCLXL inh confirm 32.1 | MCL1 inh confirm 69.1
Cc1ccccc1NC(=O)Cc1nnc(N)s1	none
O=c1[nH]nc(CNc2ccc(O)cc2)c2ccccc12	MEX-5 binding -52, GLD-1 RNA inh 89, BCLXL inh 79, MCL1 BIM primary 76 | BCLXL inh confirm 51 | MCL1 inh confirm 41

Screens from PubChem BioAssay.
